From PubChem BioAssay
Hits are enriched below; roughly 3.4% of the tested compounds scored in any of these assays.
FBW7 activator – human FBW7 E3 ligase activation, primary screen; Q969H0; AlphaScreen FBW7–phospho-cyclin E peptide binding, activator screen; normalized activity (activation), % at 26.1 µM; actives 0.13% (n = 650,000); in the data active = normalized activity above about 1.9%;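 note: purified mutant Fbw7 with reduced substrate affinity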
MITF inh – human MITF inhibition, primary screen. actives 0.91% (n = 650,000). inhibition, % at 2.6 µM. AlphaScreen MITF homodimerization, bead proximity signal; in the data active = inhibition above about 50%
Target sequence (O75030 whole entry, looked up): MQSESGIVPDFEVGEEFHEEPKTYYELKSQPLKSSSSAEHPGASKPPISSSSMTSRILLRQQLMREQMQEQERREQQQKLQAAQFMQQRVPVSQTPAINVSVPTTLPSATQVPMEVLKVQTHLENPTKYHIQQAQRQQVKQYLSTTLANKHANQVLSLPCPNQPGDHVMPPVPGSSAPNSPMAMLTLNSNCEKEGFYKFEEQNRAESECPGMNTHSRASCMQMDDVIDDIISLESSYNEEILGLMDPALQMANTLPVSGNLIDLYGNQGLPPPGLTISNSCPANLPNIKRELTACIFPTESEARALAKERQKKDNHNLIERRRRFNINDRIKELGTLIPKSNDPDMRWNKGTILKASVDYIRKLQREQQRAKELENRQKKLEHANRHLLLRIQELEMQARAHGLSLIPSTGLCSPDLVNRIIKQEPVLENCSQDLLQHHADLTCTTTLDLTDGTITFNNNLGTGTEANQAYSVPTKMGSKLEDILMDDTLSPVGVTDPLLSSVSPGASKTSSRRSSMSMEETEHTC
GPR151 ag – human GPR151 activation; PathHunter beta-arrestin GPR151 cells, luminescence; activation, % at 11.2 µM; actives 1% (n = 650,000); in the data active = activation above about 4.9%
TEAD-YAP inh – TEAD-YAP interaction inhibition. HEK-TIYL cells, TEAD-Gal4/YAP UAS-luciferase luminescence. inhibition, % at 9.12 µM. actives 1.4% (n = 640,000). AID 1259422; in the data active = inhibition above about 32%
MITF confirm – confirmation of human MITF inhibitors. shares compounds with MITF inh. AlphaScreen MITF homodimerization, biotin/His-MITF beads. inhibition, % at 2.6 µM. actives 16% (n = 4,700). AID 1259372;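 active = inhibition above a cutoff derived from the DMSO control wells, cut at about 28% in these data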;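 note: inhibitors lower the bead chemiluminescence by keeping MITF from dimerizing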
AS interf DR – AlphaScreen optical interference, dose response counter-screen; IC50, µM; AID 1259373; actives 6% (n = 480); AlphaScreen optical interference counterscreen, cell-free; shares compounds with MITF inh; call rule not given here
AlphaScreen intf2 – optically interferes with AlphaScreen signal; shares compounds with MITF inh; LysRS AlphaScreen counterscreen, signal interference, triplicate; inhibition, % at 2.6 µM; actives 7.6% (n = 4,700); AID 1259376;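 active = inhibition above a cutoff derived from the DMSO control wells, cut at about 30% in these data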
Large screens that a line does not name were inactive (follow-up assays come after a bar, where shown).

CN(C)S(=O)(=O)c1ccc(C(=O)Nc2ncnc3c2CCC3)cc1	MITF inh 55 | MITF confirm inactive | AlphaScreen intf2 inactive
CCOc1cccc(OCCN2CC(C)OC(C)C2)c1 (stereo not given)	MITF inh 52.9 | MITF confirm inactive | AlphaScreen intf2 inactive
O=C(CC1(O)C(=O)Nc2ccc([N+](=O)[O-])cc21)c1ccccc1 (stereo not given)	MITF inh 68.7 | MITF confirm inactive | AlphaScreen intf2 inactive
COC(=O)C(=O)Nc1nnc(C2CCCCC2)s1	MITF inh 67.0 | MITF confirm inactive | AlphaScreen intf2 inactive
NC(=O)c1cccc(-c2cnn3c(N4CCOCC4)ccnc23)c1	none
CC(O)CC(=O)NNC(=S)Nc1ccc(Cl)c(Cl)c1 (stereo not given)	none
OCCN1CCN(Cc2ccc(-c3ccccc3)cc2)CC1	MITF inh 60.7 | MITF confirm inactive | AlphaScreen intf2 inactive
COc1ccc(OCCCCCNCCO)cc1	none
O=C(Nc1ccc(O)cc1)c1cc(S(=O)(=O)N2CCCC2)ccc1Cl	MITF inh 70 | MITF confirm inactive | AlphaScreen intf2 inactive
O=[N+]([O-])c1cccc(CN2CCN(C3CCCC3)CC2)c1	MITF inh 76.3 | MITF confirm inactive | AlphaScreen intf2 inactive
O=C(CN1C(=O)CSC1=O)N1CCCC(CO)(Cc2ccccc2)C1 (stereo not given)	none
COc1ccc(OC)c(CNc2ncc(-c3ccc(Br)cc3)n2C)c1	none
Nc1nc(NCCOc2ccccc2)cc(Nc2ccncn2)n1	none
COc1ccc(-c2cn3nc(C)c(C)nc3n2)cc1OC	none
CC1CCN(Cc2c(F)cccc2F)CC1	MITF inh 62.7 | MITF confirm inactive | AlphaScreen intf2 inactive
CCN1CCN(CCCOc2ccc(OCc3ccccc3)cc2)CC1	none
CCCS(=O)(=O)N1CCN(Cc2cc(Br)ccc2OC)CC1	MITF inh 54 | MITF confirm inactive | AlphaScreen intf2 inactive
C/C(=N/NC(=O)c1cc(O)cc(O)c1)c1ccco1	none
Nn1c(SCC(=O)Nc2ccc(OCc3ccccc3)cc2)nnc1-c1ccccc1	none
COc1cc(-c2cnc3ccc(NCC4CC4)nn23)ccc1O	none
N#CC1=C(N)n2c(s/c(=C\c3ccco3)c2=O)=C(C#N)C1c1ccco1 (stereo not given)	MITF inh 56 | MITF confirm 42 | AS interf DR inactive | AlphaScreen intf2 inactive
COc1cc(CNc2cccc(C)c2)cc(OC)c1OC	MITF inh 55 | MITF confirm inactive | AlphaScreen intf2 inactive
CCCNc1cc(C)nc(Nc2cccnc2)n1	none
COC(=O)c1ccc(NC(=O)CSc2nnc(COc3ccc(C(C)C)cc3)o2)cc1	none
CS(=O)(=O)N(CC(=O)NC1CCCC1)c1ccc(F)c(Cl)c1	none
CN1CCN(Cc2ccc(-c3ccccc3)cc2)CC1	MITF inh 61.3 | MITF confirm inactive | AlphaScreen intf2 inactive
NCC(=O)Nc1c2c(nc3c1CCC3)CCC2	MITF inh 62 | MITF confirm inactive | AlphaScreen intf2 inactive
COc1cc(OC)cc(C(=O)N2CCN(Cc3cccnc3)CC2)c1	MITF inh 65.8 | MITF confirm inactive | AlphaScreen intf2 inactive
Cc1ccc(NS(=O)(=O)c2c[nH]c3ccc([N+](=O)[O-])cc23)cc1C	none
COc1ccc(CNC(=O)N2CCC(Cn3cnc4ccccc43)CC2)cc1	MITF inh 58 | MITF confirm inactive | AlphaScreen intf2 inactive
O=C(NCCCn1ccnc1)C(=O)NCC1OCCCN1S(=O)(=O)c1ccccc1 (stereo not given)	MITF inh 66 | MITF confirm 35 | AlphaScreen intf2 45
COc1ccc(Br)cc1CN1CCCC(C(=O)N2CCCCC2)C1 (stereo not given)	MITF inh 84 | MITF confirm inactive | AlphaScreen intf2 inactive
O=C(O)C1CC=CCC1C(=O)Nc1nncs1 (stereo not given)	MITF inh 53 | MITF confirm 48 | AS interf DR inactive | AlphaScreen intf2 inactive
c1ccc(Nc2nc(Nc3ccc4c(c3)OCO4)c3ncn(-c4ccccc4)c3n2)cc1	none
COc1cccc(CN2CCN(Cc3cccc(OC)c3OC)CC2)c1OC	MITF inh 74 | MITF confirm inactive | AlphaScreen intf2 inactive
O=[N+]([O-])c1cccc(OCCCN2CCN(Cc3ccccc3)CC2)c1	MITF inh 76 | MITF confirm inactive | AlphaScreen intf2 inactive
CCc1ccc(OCC(=O)Nn2cnnc2)cc1	none
O=S(=O)(Cc1ccccc1)N1CCN(Cc2ccccc2Cl)CC1	MITF inh 92 | MITF confirm inactive | AlphaScreen intf2 inactive
CCN1CCN(CCCOc2ccc(C)cc2I)CC1	MITF inh 57 | MITF confirm inactive | AlphaScreen intf2 inactive
CCN1CCN(C2CCN(Cc3cc(OC)ccc3OC)CC2)CC1	MITF inh 61 | MITF confirm inactive | AlphaScreen intf2 inactive
c1ccc(-c2cc(NCCCn3ccnc3)nc(-c3cccnc3)n2)cc1	MITF inh 53.4 | MITF confirm inactive | AlphaScreen intf2 38.8
O=S(=O)(c1cccc(S(=O)(=O)N2CCCCCC2)c1)N1CCCCCC1	none
Cc1ccc(/C(O)=C2/C(=O)C(=O)N(CCC(=O)O)C2c2ccccc2F)cc1 (stereo not given)	none
COc1cc(OC)c(OC)cc1CN1CCN(Cc2cc(OC)c(OC)cc2OC)CC1	MITF inh 71 | MITF confirm inactive | AlphaScreen intf2 inactive
COc1ccccc1/C=C(\C#N)c1nn(-c2ccccc2)c(N)c1C#N	none
Cc1ccc(Nc2nc(N3CCCCCC3)nc(N3CCOCC3)n2)cc1	none
O=C(/C=C/c1ccco1)Nc1ccc(S(=O)(=O)N2CCCCCC2)cc1	none
Clc1cccc(OCCN2CCNCC2)c1	none
O=C(O)c1coc(CNC(=O)c2cocc2C(=O)O)c1	MITF inh 64.2 | MITF confirm 50.4 | AS interf DR inactive | AlphaScreen intf2 inactive
O=C(NNC(=S)Nc1ccc(Cl)c(Cl)c1)c1ccccn1	MITF inh 113.6, TEAD-YAP inh 39.3 | MITF confirm 109.9 | AlphaScreen intf2 100.2
COc1ccc(C2CC(=O)c3c(ccc4ccccc34)N2)cc1 (stereo not given)	none
O=C(Nc1ccc2[nH]ncc2c1)c1ccc(O[C@H]2CCNC2)nc1	none
CCC(=O)NNC(=O)CSc1nnc2c3c(C)c(C)sc3nc(C(C)C)n12	none
O=C(O)/C=C/c1ccc([N+](=O)[O-])o1	MITF inh 60.0 | MITF confirm 63.9 | AS interf DR inactive | AlphaScreen intf2 inactive
CC(=O)Nc1ccc(Nc2nc(NCCCN3CCCC3=O)nc3c2ncn3C2CCCCC2)cc1	none
CCOC(=O)/C(N=Nc1cccc(C(F)(F)F)c1)=C(\O)CCl	none
NC(=O)COC(=O)c1oc2ccccc2c1COc1ccccc1	MITF inh 64 | MITF confirm inactive | AlphaScreen intf2 inactive
O=C1C(=O)N(CCN2CCOCC2)C(c2ccc(F)cc2)/C1=C(\O)c1ccc(F)cc1 (stereo not given)	none
